Assay outcomes: PubChem BioAssay, National Center for Advancing Translational Sciences (NCATS)
Shown are actives, neighbours in structure and some others; about 8.1% of the full set was active somewhere.
KB-3-1 cytotox = qHTS assay for MDR1-selective chemotherapeutics: Primary screen using the parental adenocarcinoma cell KB-3-1; KB-3-1 viability, CellTiter-Glo ATP luminescence, 72 h; Potency, µM (highest dose often 46.1 µM), usual class: cytotoxic; 1.4% of 400,000 active; AID 1347075, 2019; note: nearly all actives have a fitted effect of over 60% in size
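Cells are dispensed, compounds pinned in, plates held at 37 °C for 72 h, then CellTiter-Glo is added and luminescence read after 10 minutes. Cell line: parental KB-3-1 in phenol-red-free DMEM, 10% FBS.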
SW480 rerep = A quantitative high throughput screen for small molecules that induce DNA re-replication in SW480 colon adenocarcinoma cells; Potency, µM (doses to about 46.1 µM), hits mostly activators; SW480 DNA re-replication, Hoechst DNA content imaging, 48 h; 1.8% of 340,000 active; note: nearly all actives have a fitted effect of over 55% in size
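Quantitative HTS format with DMSO vehicle controls; 48 hr drug incubation at 37 C, then 40 min Hoechst staining and scanning imager measurement at 405 nm excitation.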
ELG1 repair inh = qHTS screen for small molecules that inhibit ELG1-dependent DNA repair in human embryonic kidney (HEK293T) cells expressing luciferase-tagged ELG1; HEK293T ELG1-luciferase reporter, luminescence, 16 h; DNA damage induced by 5-fluorouridine; Potency, µM (series often up to 46.1 µM), actives largely listed as inhibitors; 2.3% of 330,000 active; AID 504467, 2011; note: nearly all actives have a fitted effect of over 55% in size
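In this reporter screen, reduction of luminescence relative to DMSO vehicle indicated activity. Compounds and 5-fluorouridine were added together to 2,000 cells per well, incubated for 16 hr at 37 °C, then developed with ONE-Glo.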
KB-V1 cytotox = qHTS assay for MDR1-selective chemotherapeutics: Primary screen using the drug-selected MDR subline cells KB-V1; KB-V1 MDR cells viability, CellTiter-Glo, 72 h; Potency, µM (top dose mostly 46.1 µM), most hits filed as cytotoxic; 3.4% of 400,000 active; AID 1347076, 2019; note: nearly all actives have a fitted effect of over 60% in size
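Readout: CellTiter-Glo luminescence, 10 min after addition. Cells: KB-V1 MDR subline, 72 h at 37 degrees C with compound. Analysis: corrected, normalized data fitted to concentration-effect curves.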
MCF10A rereplic = A quantitative high throughput screen for small molecules that induce DNA re-replication in MCF 10a normal breast cells; 2.9% of 350,000 active; Potency, µM (series often up to 46.1 µM), most hits filed as activators; AID 624296, 2012; MCF 10A DNA re-replication, Hoechst nuclear intensity, 48 h; note: nearly all actives have a fitted effect of over 50% in size
Of the large screens only hits and unclear results are named; the others gave an inactive call; ! = a repeat was not active. Calls come from the whole dose curve; as a rule, active = well fitted curve in the direction sought with a large enough effect; inconclusive = small, poorly fitted or top-dose-only effect, or another doubt; inactive = no such curve, though single readings can be large; an effect the other way counts as inactive or inconclusive.

Cc1ccccc1N1CCN(CC(=O)Nc2ccccc2C(=O)NC2CC2)CC1	ELG1 repair inh 20.6µM
COc1ccc2c3c(cccc13)C(=O)N(O)C2=O	KB-3-1 cytotox inconclusive, SW480 rerep inconclusive, KB-V1 cytotox inconclusive, MCF10A rereplic inconclusive
COC(=O)c1cc(=O)n(CCc2ccc(OC)c(OC)c2)c(=Nc2ccc(F)c(Cl)c2)s1	KB-3-1 cytotox inconclusive, ELG1 repair inh 15µM, KB-V1 cytotox 21µM, MCF10A rereplic 3.3µM
COc1ccc(C(C)=O)cc1COc1ccccc1[N+](=O)[O-]	none
COc1ccc(CNC(=O)C(=O)NCC2CCCN2S(=O)(=O)c2cccs2)cc1 (stereo not given)	KB-V1 cytotox inconclusive
COc1ccc(Cn2c(CCC(=O)NCc3ccco3)nc3cccnc32)cc1	KB-V1 cytotox 20.6µM
CCC(=O)N(CC)C1=C(O)c2ccccc2C(=O)C1=O	SW480 rerep inconclusive, MCF10A rereplic inconclusive
CN1/C(=C\C=N\O)C(C)(C)c2ccccc21	none
CC(C)NC(=O)C1CCCN(S(=O)(=O)c2ccc3c(ccn3C)c2)C1 (stereo not given)	none (no result: SW480 rerep, ELG1 repair inh, MCF10A rereplic)
O=C(COc1cccnc1[N+](=O)[O-])Nc1ccccc1Sc1ccccc1	KB-V1 cytotox 13µM
Cc1ccc(-c2nc(CS(=O)(=O)CC(=O)N3CCCCCC3)c(C)o2)cc1	ELG1 repair inh inconclusive
Cn1cc(C2CC(c3ccccc3)=NN2C(=O)c2ccccc2)c2ccccc21 (stereo not given)	KB-3-1 cytotox inconclusive, SW480 rerep inconclusive, ELG1 repair inh inconclusive, KB-V1 cytotox 21µM, MCF10A rereplic 5.8µM
O=C(NN=Cc1c(O)ccc2ccccc12)c1ccc2c(c1)OCO2	KB-3-1 cytotox inconclusive, SW480 rerep 21µM, ELG1 repair inh inconclusive, KB-V1 cytotox inconclusive, MCF10A rereplic 12µM
COc1ccc(NC(=O)CN2CCN(c3ccccn3)CC2)cc1Cl	ELG1 repair inh inconclusive
COc1ccc(N2CCN(CCNC(=O)c3ccc4c(c3)[nH]c(=S)n3c5ccccc5nc43)CC2)cc1	SW480 rerep 7.31µM, ELG1 repair inh inconclusive
CC(C)NC(=S)NN=C1CCC(c2ccccc2)CC1 (stereo not given)	SW480 rerep 21µM
O=C1NC(=O)C2(CCCCC2)N1	none (no result: ELG1 repair inh)
CC[C@H](CO)Oc1cc(NCc2cccc(N)c2)c2ncn(C(C)C)c2c1	none (no result: SW480 rerep, ELG1 repair inh, MCF10A rereplic)
CC(C)(C)c1ccc2cccc(F)c2n1	none (no result: SW480 rerep, ELG1 repair inh, MCF10A rereplic)
Cc1ccc(C(=O)c2ccccc2C(=O)OCC(=O)N2CC(C)CC(C)C2)cc1 (stereo not given)	ELG1 repair inh 18µM, KB-V1 cytotox inconclusive, MCF10A rereplic inconclusive
CCC1CCc2c(sc(NC(=O)C3c4ccccc4Oc4ccccc43)c2C#N)C1 (stereo not given)	KB-V1 cytotox inconclusive (no result: SW480 rerep, ELG1 repair inh, MCF10A rereplic)
CCc1cccc2c(C(=O)CN3C(=O)NC4(CCc5ccccc54)C3=O)c[nH]c12 (stereo not given)	KB-3-1 cytotox inconclusive, SW480 rerep inconclusive, KB-V1 cytotox inconclusive, MCF10A rereplic 15µM
Cc1ccc(-c2nc3cnccn3c2Nc2c(C)cccc2C)o1	SW480 rerep inconclusive, ELG1 repair inh inconclusive, MCF10A rereplic 21µM
Cn1nnc(-c2ccc(OCc3ccccc3F)cc2)n1	ELG1 repair inh inconclusive
Cc1cccc(CNC(=O)C2CCN(c3nc4ccc(Cl)cc4[nH]3)CC2)c1	none (no result: SW480 rerep, ELG1 repair inh, MCF10A rereplic)
CC(C)c1ccc(NC(=O)CCS(=O)(=O)c2ccc3c(c2)CC(=O)N3C)cc1	none (no result: SW480 rerep, ELG1 repair inh, MCF10A rereplic)
O=S(=O)(/N=C(/Nc1cccc2ccccc12)c1ccccc1)c1cccs1	KB-3-1 cytotox inconclusive
COC(=O)c1ccc(C(=O)NC2CCCc3c2cnn3-c2cc(F)cc(F)c2)nc1 (stereo not given)	KB-3-1 cytotox inconclusive, SW480 rerep 6.5µM, ELG1 repair inh 21µM, KB-V1 cytotox 10µM, MCF10A rereplic 2.9µM
CCOc1ccccc1CNCc1c(C(=O)O)c(C)n(Cc2ccc(Cl)cc2)c1C	none (no result: SW480 rerep, ELG1 repair inh, MCF10A rereplic)
Cc1ccc2nc(N3CCN(C(=O)CCC(=O)O)CC3)nc(-c3ccccc3)c2c1	MCF10A rereplic 20.6µM
C/C(N)=C(/C#N)C(=O)CSc1nnc(COc2cc(C)ccc2C)o1	MCF10A rereplic 18µM
Cc1csc2nc(O)c(C(=O)NCCC3=CCCCC3)c(=O)n12	KB-V1 cytotox 9.2µM, MCF10A rereplic inconclusive
COc1ccccc1OCC(=O)Nc1oc(-c2ccccc2)c(-c2ccccc2)c1C#N	KB-V1 cytotox inconclusive, MCF10A rereplic inconclusive
Cc1ccc(NC(=O)c2ccccc2)cc1	ELG1 repair inh inconclusive
Cc1ccc(CN2CCCN(C)CC2)c(C)c1	MCF10A rereplic 21µM
COC(=O)[C@]12CCCCC=C1N(CCc1ccc(OC)c(OC)c1)C(=O)[C@H](CC(=O)NCc1ccc(OC)c(OC)c1)C2	none (no result: SW480 rerep, ELG1 repair inh, MCF10A rereplic)
S=c1[nH]nc(COc2ccccc2)n1/N=C/c1ccc(Cl)c(Cl)c1	MCF10A rereplic inconclusive
Cc1ccccc1Nc1cc(C(=O)NCc2ccco2)c2ccccc2n1	KB-3-1 cytotox inconclusive, SW480 rerep inconclusive, ELG1 repair inh inconclusive, KB-V1 cytotox 8.2µM
CN(CC(=O)O)S(=O)(=O)c1ccc2c(c1)n(C)c(=O)c(=O)n2C	none
Cc1ccc(Cc2nnc3n(-c4ccccc4)nc(C(=O)c4ccccc4)n3c2=O)cc1	KB-3-1 cytotox inconclusive, SW480 rerep 18µM, ELG1 repair inh 21µM, KB-V1 cytotox 8.2µM, MCF10A rereplic 16µM
COc1ccc(NCC(=O)Nc2ccc(Cl)cc2C)c(OC)c1	SW480 rerep 16µM
COc1ccc(-c2coc3c(C(=O)NCC(C)C)cccc23)c(C)c1	KB-3-1 cytotox inconclusive, KB-V1 cytotox 14.6µM (no result: SW480 rerep, ELG1 repair inh, MCF10A rereplic)
Cc1ccc(NC(=O)C(Cc2ccccc2)NS(=O)(=O)c2ccc3c(c2)c(=O)n(C)c(=O)n3C)c(C)c1 (stereo not given)	none (no result: SW480 rerep, ELG1 repair inh, MCF10A rereplic)
COc1ccc([C@@]2(C(C)C)ON(c3ccccc3C(F)(F)F)C2=O)cc1	SW480 rerep inconclusive, ELG1 repair inh inconclusive, KB-V1 cytotox inconclusive, MCF10A rereplic inconclusive
CCOc1ccc(S(=O)(=O)N(C)c2ccc(OCC(=O)NCC3CCCCC3)cc2)cc1	KB-3-1 cytotox inconclusive, ELG1 repair inh 26µM, KB-V1 cytotox inconclusive, MCF10A rereplic inconclusive
CC1CCCCN1C(=O)CN1C(=O)c2ccccc2S1(=O)=O (stereo not given)	ELG1 repair inh inconclusive
N#CC1C(=O)NC(c2ccccc2)=CC1c1ccccc1 (stereo not given)	SW480 rerep inconclusive (no result: ELG1 repair inh)
COc1ccc(/C=C2\N=C(C(C)(C)C)OC2=O)c(OC)c1	MCF10A rereplic 23µM
Cc1ccc(-c2ccc(/C=C3\SC(N4CCOCC4)=NC3=O)o2)cc1	SW480 rerep 18µM, ELG1 repair inh inconclusive, MCF10A rereplic 23µM
Cc1ccc(NC(=O)c2cncc(Br)c2)cc1S(=O)(=O)N(C)C	ELG1 repair inh inconclusive
